Bioassay records: PubChem BioAssay, several laboratories
Sampled rows, rich in hits. Any-hit rate of the full collection: about 1.2%.
NR5A2 inv ag – suppresses constitutive activity of human LRH-1 | hit rate 0.13% among 360,000 | AID 602396 | O00482 | HEK293T StAR-luciferase reporter, LRH-1 transfected, 24 h | inhibition, % at 3.6 µM;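 active = inhibition above the mean inhibition of all tested compounds plus 3 SD, cut at about 73% in these data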
Target sequence (O00482 whole entry, looked up): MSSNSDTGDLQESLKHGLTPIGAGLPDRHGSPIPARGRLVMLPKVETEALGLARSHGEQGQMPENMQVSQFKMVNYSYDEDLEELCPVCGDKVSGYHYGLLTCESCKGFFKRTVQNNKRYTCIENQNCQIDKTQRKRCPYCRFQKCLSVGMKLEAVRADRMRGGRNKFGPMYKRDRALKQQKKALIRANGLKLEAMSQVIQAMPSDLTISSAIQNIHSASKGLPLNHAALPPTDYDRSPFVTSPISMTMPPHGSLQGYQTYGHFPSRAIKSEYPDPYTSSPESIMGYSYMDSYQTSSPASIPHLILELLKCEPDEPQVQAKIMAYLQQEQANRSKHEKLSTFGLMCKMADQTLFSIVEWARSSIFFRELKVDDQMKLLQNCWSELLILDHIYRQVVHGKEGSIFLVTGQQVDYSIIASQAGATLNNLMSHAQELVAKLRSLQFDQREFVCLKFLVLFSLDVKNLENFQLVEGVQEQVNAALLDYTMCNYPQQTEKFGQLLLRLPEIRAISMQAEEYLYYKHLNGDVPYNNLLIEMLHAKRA
LMP1 NFkB inh – Epstein-Barr LMP1 NF-kappaB reporter inhibition; LMP1-induced NF-kappaB luciferase reporter cells, luminescence; inhibition, % at 12.5 µM; AID 504558; hit rate 0.69% among 350,000; in the data active = inhibition above about 41%
NCOA1 inh – inhibits human SRC1 coactivator | HEK293 GAL4-SRC1 luciferase reporter, luminescence | inhibition, % at 3.6 µM | AID 588354 | hit rate 0.12% among 360,000 | Q15788;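 active = inhibition above the campaign mean plus 3 SD, with each screening campaign given its own cutoff, cut at about 60% in these data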
Shn3 inh set2 – inhibitors of Schnurri-3 3'UTR reporter in osteoblasts; Clone20 osteoblast Shn3 3'UTR firefly luciferase, 24 h; inhibition, % at 12.5 µM; hit rate 0.52% among 360,000; AID 588674;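 active = mean inhibition of at least 75% with every replicate also reaching 75%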
SRC2 inh – human SRC2 (NCOA2) inhibition; Q15596; HEK293 GAL4-SRC2 luciferase reporter, luminescence; inhibition, % at 9 µM; hit rate 0.17% among 370,000;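 active = inhibition above the mean inhibition of all tested compounds plus 3 SD, set per campaign, cut at about 52% in these data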
SRC3 inh – inhibitors of human steroid receptor coactivator 3 (SRC3); hit rate 0.17% among 360,000; inhibition, % at 3.6 µM; Q9Y6Q9; AID 588352; HEK293 GAL4-SRC3 luciferase reporter, luminescence;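 active = inhibition above a per-campaign cutoff, the mean of all compounds plus 3 SD, cut at about 60% in these data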;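 note: higher means less SRC3-driven luciferase light from the GAL4 reporter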
A number is an active result; – = inactive; · = no result shown; ! = a repeat was not active.

SMILES | NR5A2 inv ag | LMP1 NFkB inh | NCOA1 inh | Shn3 inh set2 | SRC2 inh | SRC3 inh
COc1ccc(C2NC(=S)N(Cc3ccc(Cl)cc3)C(C)=C2C(C)=O)cc1 (stereo unspecified) | · | · | · | · | – | ·
COC(=O)/C=C/S(=O)(=O)c1ccc(NC(C)=O)cc1 | – | – | – | 93.3 | – | –
Cc1ccc(/C=C2\SC(=S)N(CCCC(=O)NNC(=O)c3ccccc3O)C2=O)cc1 | – | 55 | – | 87 | 88 | –
CCOC(=O)N1CCN(C(=O)C[C@H]2C[C@@]3(C(=O)OC)C(=C[C@H](C(C)C)O[C@@H]3C3CC3)N(Cc3cccc4ccccc34)C2=O)CC1 | · | · | · | · | – | ·
Cc1nn(-c2ccccc2)c(C)c1C(=O)OC(C)C(=O)NC1CCCCC1 (stereo unspecified) | – | – | – | 83.2 | – | –
Cc1ccc(C)c(N2CCN(S(=O)(=O)c3ccc4[nH]c(=O)ccc4c3)CC2)c1 | – | – | – | 93.6 | – | –
CCCCCOc1ccc(Br)cc1CSC(=N)N | – | – | – | 89 | – | –
O=C1c2ccccc2C(=O)C1c1ccc(Cl)cc1 | – | – | – | – | – | –
O=C(C=Cc1ccc(O)c(O)c1)NCC(=O)NC(Cc1ccccc1)C(=O)O (stereo unspecified) | · | · | · | · | – | ·
CCN(CC)S(=O)(=O)c1cccc(C(=O)N/N=C/c2cccc(O)c2O)c1 | – | – | – | 89.9 | – | –
COc1cccc(NC(=O)CN2CCN(S(=O)(=O)c3ccc(F)cc3)CC2)c1 | – | – | – | – | – | –
COC(=O)Cc1[nH]n(-c2nc3ccccc3s2)c(=O)c1C(C)=Nc1ccc(C)cc1 | – | 82 | – | – | – | –
O=C(OC12CCCN(C1)/C(=C/c1cccc(Cl)c1)C2)c1ccccc1 (stereo unspecified) | · | · | · | · | – | ·
Nc1ccn([C@@H]2O[C@H](C(=O)N3CCN(CCO)CC3)[C@@H](O)[C@H]2O)c(=O)n1 | · | · | · | · | – | ·
CCNc1ccc(Br)cc(C(=O)/C=C/c2ccccc2Cl)c1=O | – | 83 | – | – | – | –
CCC(C)c1ccc(S(=O)(=O)N2CCN(C(=O)c3ccc(Cl)c(S(=O)(=O)N4CCOCC4)c3)CC2)cc1 (stereo unspecified) | – | – | – | 90 | – | –
Cc1cc(N2CCOCC2)nc(NCc2ccccc2)n1 | – | – | – | – | – | –
COc1ccccc1N=Nc1nc(-c2ccccc2)c(-c2ccccc2)[nH]1 | – | – | – | – | – | –
CCCn1c(NC(=O)c2ccccc2)nc(Cc2ccccc2)c1Cc1ccccc1 | · | · | · | · | – | ·
COc1ccccc1-c1cc(C(F)(F)F)nc(S(=O)(=O)CCCC(=O)NC(C)C)n1 | – | – | – | – | – | –
CCCCCCOC(=O)C[N+](C)(C)CCOC1CC2CCC1(C)C2(C)C (stereo unspecified) | – | – | – | – | – | –
Cc1oc2c(c1C(=O)c1ccc(Cl)cc1)C(=O)C(=O)c1ccccc1-2 | – | 90 | – | 93 | – | –
C[C@@H]1CCN(C2CC2)S(=O)(=O)c2c(cccc2N2CC[C@H](O)C2)O1 | · | · | · | · | – | ·
O=C(C=Cc1ccccc1)c1ccc([N+](=O)[O-])cc1 | – | 56 | – | – | – | –
CN=c1scc(-c2ccc(F)cc2)n1/N=C/c1ccc(O)c(O)c1 | – | – | – | 88.9 | – | –
SMILES | NR5A2 inv ag | LMP1 NFkB inh | NCOA1 inh | Shn3 inh set2 | SRC2 inh | SRC3 inh
COC[C@@H]1CCCN1c1ccc2c(c1)O[C@@H]1CCN(C1)S2(=O)=O | · | · | · | · | – | ·
COc1ccccc1-c1cc(C(F)(F)F)nc(S(=O)(=O)CCCC(=O)Nc2cc(C)on2)n1 | – | – | – | 97 | – | –
CCC(=O)NC(c1cccc([N+](=O)[O-])c1)c1c(OC(C)=O)ccc2ccccc12 (stereo unspecified) | – | – | – | – | – | –
C[C@@H](CO)N(Cc1cn(Cc2ccccc2)nn1)S(=O)(=O)c1ccccc1Br | · | · | · | · | – | ·
COC(=O)[C@]12C[C@H](CC(=O)NCCCCc3ccccc3)C(=O)N(Cc3ccccc3)C1=C[C@H](C(C)C)O[C@@H]2C1CC1 | · | · | · | · | – | ·
Cc1ccc(NC(=S)NCc2cccs2)cc1 | – | 87 | – | – | – | –
COc1ccccc1-c1cc(C(F)(F)F)nc(S(=O)(=O)CCCC(=O)NCc2ccc(F)cc2)n1 | – | – | – | 88 | – | –
CC(C)CC(NC(=O)c1ccc(Cl)cc1)C(=O)OCC(=O)c1ccc2c(c1)NC(=O)CO2 (stereo unspecified) | – | – | – | 87 | – | –
O=C(Nc1ccc(Cl)c(Cl)c1)C1CCCN(c2nnc(-n3cccc3)s2)C1 (stereo unspecified) | · | · | · | · | – | ·
CCOC(=O)N1CCN(C(=O)c2ccc(Cl)c(S(=O)(=O)N3CCOCC3)c2)CC1 | – | – | – | – | – | –
CC(C)(C)c1ccc(-c2nnc(SCC(=O)c3ccc4ccccc4c3)n2-c2ccc(Cl)cc2)cc1 | · | · | · | · | – | ·
CCCCOCCCNC(=O)C[C@@H]1C[C@]2(C(=O)OCC)CCC3=C2N(CCC3)C1=O | · | · | · | · | – | ·
O=C(Nc1ccccc1O)c1ccc(NS(=O)(=O)c2cccc3cccnc23)cc1 | – | 47.1 | – | – | – | –
CC(=O)N(Cc1ccccc1)c1nccs1 | · | · | · | · | – | ·
COc1cc(C2NC(=O)NC(C)=C2C(=O)OC2CCCC(C)C2)cc(Br)c1O (stereo unspecified) | – | 49 | – | – | – | –
O=C(Cn1ccc(C(F)(F)F)n1)Nc1cccc(S(=O)(=O)N2CCCCC2)c1 | – | 53 | – | – | – | –
O=C(c1ccncc1)N1CC[C@H]2[C@H](CCCN2Cc2ccccc2)C1 | · | · | · | · | – | ·
CC(C)CNC(=O)OCc1cn(Cc2cc(F)cc(F)c2)nn1 | · | · | · | · | – | ·
C/C(=N\NC(=O)c1ccccc1OCc1ccc(F)cc1)c1ccccn1 | – | – | – | 93.2 | – | –
CCN(CC(=O)NCc1ccc(F)cc1)CC(=O)Nc1ccc(Br)cc1F | – | – | – | – | – | –
COc1cc(C#Cc2c(-c3cncn3C)n(C)c3ccc(-c4cc(OC)c(OC)c(OC)c4)cc23)cc(OC)c1 | – | – | – | – | – | –
CSc1ccc(-c2nc(CSCC(=O)NC3CC3)c(C)o2)cc1 | – | – | – | – | – | –
CC(=O)Nc1nc(C)c(-c2csc(Nc3cccc(C(C)=O)c3)n2)s1 | – | – | – | 86 | – | –
O=C(Nc1nccs1)c1cc2c(s1)CCCCC2 | – | 52 | – | – | 58 | –
CCC(=O)Nc1cccc(NC(=O)c2ccccc2Br)c1 | – | – | – | – | – | –
CCOC(=O)N/N=C/c1ccc(N(CC)CC)cc1O | – | – | – | – | – | –
